Source: PubChem BioAssay (National Center for Advancing Translational Sciences (NCATS))
HT1080-NT tox: kills 2HG-producing HT-1080-NT fibrosarcoma cells; HT-1080-NT fibrosarcoma viability, CellTiter-Glo ATP luminescence, 48 h; Potency, µM (doses to about 46.1 µM), for the others: at the highest dose activity, negative = less viability, usual class: cytotoxic; 1.6% of 360,000 active; AID 686970;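 also: NT is the 2HG producing partner of a matched IDH1 knockdown line; 0% = DMSO-treated cells and -100% = media-only wells without cells; nearly all actives have a fitted effect of over 55% in size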
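750 cells/well, RPMI + 5% FBS; 2 h settle, compound pin-transfer, 48 h at 37 degrees C. CellTiter-Glo 10 min RT, luminescence. Normalized to DMSO and media-only wells.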
ATXN2 expr inh: reduces ATXN2 reporter expression in HEK-293 cells; HEK-293 ATXN2-luciferase reporter, luminescence, 24 h; Potency, µM (doses to about 57 µM), for inactives: top-dose activity change, negative = inhibition, hits mostly inhibitors; 0.72% of 360,000 active; AID 1745845; also: % is scaled to controls: 0 for no effect and ±100 for the full control effect; nearly all actives have a fitted effect of over 55% in size
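ATXN2-luciferase reporter cells (luciferase flanked by upstream and downstream ATXN2 gene portions) were treated 24 h at 37 °C with compounds at up to 57 uM. SteadyGlo luminescence gave expression; GF-AFC fluorescence gave viability.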
KB-3-1 cytotox: kills parental KB-3-1 adenocarcinoma cells; KB-3-1 viability, CellTiter-Glo ATP luminescence, 72 h; Potency, µM (doses to about 46.1 µM), hits mostly cytotoxic; 1.4% of 400,000 active; AID 1347075; also: % is scaled to controls: 0 for no effect and ±100 for the full control effect; nearly all actives have a fitted effect of over 60% in size
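Parental KB-3-1 viability, qHTS format: 72 h compound exposure, 37 °C; CellTiter-Glo; media-only wells and DMSO plates as controls; concentration-effect fits on corrected data.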
HT1080 IDH1KD tx: toxicity to HT-1080 IDH1 knockdown cells (counter line); HT-1080 IDH1 knockdown viability, ATP luminescence, 48 h; 2% of 360,000 active; Potency, µM (series often up to 46.1 µM), for inactives: at the top dose activity, negative = toxicity, usual class: cytotoxic; AID 686971;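 also: 0% = DMSO wells and -100% = cell-free medium wells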
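IDH1KD HT-1080 cells, 750/well, RPMI + 5% FBS; compound pinned after 2 h settling; 48 h, 37 °C; CellTiter-Glo luminescence; % activity normalised to DMSO and no-cell wells; curves fitted, classed by r2 and efficacy.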
ATXN viability: reduces viability in counter-screen for ATXN expression inhibitors; S2 cells (HEK-293 line with an ATXN2-luciferase reporter) viability, CellTiter-Fluor protease fluorescence, 24 h; 0.49% of 400,000 active; Potency, µM (titrated, usually from 56.7 µM), hits mostly cytotoxic; also: nearly all actives have a fitted effect of over 40% in size
KB-V1 MDR tox: KB-V1 MDR subline cytotoxicity | 3.4% of 400,000 active | Potency, µM (doses to about 46.1 µM), actives largely listed as cytotoxic | KB-V1 MDR cells viability, CellTiter-Glo, 72 h | AID 1347076; also: % is scaled to controls: 0 for no effect and ±100 for the full control effect; nearly all actives have a fitted effect of over 60% in size
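Readout: CellTiter-Glo luminescence, 10 min after addition. Cells: KB-V1 MDR subline, 72 h at 37 degrees C with compound. Analysis: corrected, normalized data fitted to concentration-effect curves.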
* = called active by the depositor; i = inactive; ? = inconclusive; nt = no result given; ! = a repeat was not active; [ ] = another dose, or the depositor's remark. A selection: hits, their analogues and other compounds. The true share with any hit is near 6.2%. Calls follow the shape of the dose curve; as a rule, active = well fitted curve in the direction sought with a large enough effect; inconclusive = small, poorly fitted or top-dose-only effect, or another doubt; inactive = no such curve, though single readings can be large; an effect the other way counts as inactive or inconclusive. Potency is read from the fitted curve at half-maximal effect.

SMILES	HT1080-NT tox	ATXN2 expr inh	KB-3-1 cytotox	HT1080 IDH1KD tx	ATXN viability	KB-V1 MDR tox
COc1ccc(S(=O)(=O)NCc2cccnc2)cc1NC(=O)c1ccccc1	2%	-12%	i	6%	i	i
CC(C)N1CCC(=NNc2ccc(S(=O)(=O)N3CCOCC3)cc2[N+](=O)[O-])CC1	-1%	-3%	i	0%	i	?
O=C(c1ccc(COc2ccc3c(c2)CCC3)o1)N1CCN(c2ccccc2)CC1	?	-10%	i	-2%[9.24 µM]	i	?
O=C(Nc1ccc(F)cc1F)c1ccc(S(=O)(=O)N2CCCCC2)cc1	0%	-3%	nt	-21%	i	nt
CCCCCCCCCC[n+]1ccc(/C=C/c2c(C)[nH]c3ccccc23)c2ccccc21	nt	nt	5.8µM*	nt	nt	?
CCCCn1c(/C=N/Nc2nc3ccccc3[nH]2)nc2ccccc21	?	?	?	15µM*	?	i
CCOc1ccc(NC(=S)Nc2cc(OC)c(Cl)cc2OC)cc1	10%	-17%	i	6%	i	16µM*
CCOc1ccc(OCC(O)CN2CCc3ccccc3C2)cc1 (configuration not stated)	0%	nt	i	-7%	i	i
O=S(=O)(c1ccccc1)c1nc(Nc2ccccc2N2CCOCC2)sc1Cl	?	-19%	i	-25%	i	21µM*
O=C(Nc1ccccc1-c1nnc(SCc2ccccc2)o1)c1ccccc1	-4%	0%	i	4%	i	15µM*
CCc1nnc2n1N=C(c1ccc(-c3cc(Cl)ccc3Cl)o1)CS2	-17%	-9%	i	0%	i	i
CCCCn1c(SCC(=O)c2ccccc2)nc2c(sc3ccccc32)c1=O	nt	3%	i	nt	i	i
COc1cccc(C(C(=O)NC2CCCC2)N(Cc2ccco2)C(=O)c2ccco2)c1OC (configuration not stated)	?	-6%	i	-17%	i	2.9µM*
CCOC(=O)c1ccc(N2C(=O)c3n[nH]c(C)c3C2c2ccccc2)cc1 (configuration not stated)	-12%	8%	i	-2%	i	13µM*
Cc1ccc(-c2nnn3c2nc(NCCc2ccccc2)c2ccccc23)cc1	nt	18%	i	nt	i	i
Cc1cc([N+](=O)[O-])ccc1NC(=O)/C=C/c1cccs1	3%	52%	?	8%	?	8.2µM*
Cc1cccc(CNC(=O)c2c3n(c(C)cc2=O)-c2ccccc2SC(c2ccsc2)C3)n1 (configuration not stated)	nt	nt	nt	nt	i	nt
CCOC(=O)N1CC=C2C(C#N)=C(N)C(C#N)(C#N)[C@H](c3ccc(OCC)c(OCC)c3)[C@H]2C1	-4%	-19%	i	?	i	8.2µM*
O=[N+]([O-])c1ccc(Cl)cc1C=NNc1ccccn1	11%	-1%	i	?	?	i
CCCC(=O)NC(c1ccc(OC)c(OC)c1)c1cc(Cl)c2cccnc2c1O (configuration not stated)	?	?	?	?	i	23µM*!
Cc1ccc(NC(=O)C(=O)NCC(c2ccc3c(c2)OCO3)N2CCN(C)CC2)c(C)c1 (configuration not stated)	nt	-8%	i	nt	i	i
COC(=O)c1ccc(C(=O)OC)c(NC(=S)N2CCN(c3cccc(Cl)c3)CC2)c1	-4%	-8%	i	-13%	?	16µM*
